# Giardia FBPA inh-1: qHTS Assay for Inhibitors of Fructose-1,6-bisphosphate Aldolase from Giardia Lamblia; A8B2U2; purified Giardia FBPA; Potency, µM (top dose mostly 59.6 µM), for the others: top-dose activity, negative = inhibition, most hits filed as inhibitors; hit rate 0.71% among 290,000; AID 2451, 2010; further: on the % scale 0 is the no-effect control and ±100 the full control effect; nearly all actives have a fitted effect of over 55% in size
# Target sequence (A8B2U2 whole entry, looked up): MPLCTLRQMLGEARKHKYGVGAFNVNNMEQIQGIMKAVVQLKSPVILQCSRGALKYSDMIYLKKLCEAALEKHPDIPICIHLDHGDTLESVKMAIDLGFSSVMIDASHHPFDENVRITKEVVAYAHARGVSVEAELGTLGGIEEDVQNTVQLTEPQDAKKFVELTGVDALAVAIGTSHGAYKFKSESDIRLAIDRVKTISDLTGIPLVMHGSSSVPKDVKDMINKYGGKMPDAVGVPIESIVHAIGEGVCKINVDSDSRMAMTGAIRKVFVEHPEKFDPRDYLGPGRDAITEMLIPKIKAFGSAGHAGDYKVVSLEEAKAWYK
#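 Giardia FBPA (40 nM reagent) was preincubated 10 min at RT with compound (up to 57.5 uM final), then substrate plus GAPDH/TPI/NAD/arsenate coupling system with diaphorase/resazurin was added; resorufin fluorescence (525/598 nm) was read after 20 min.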
# LmPK inhibitor: qHTS Assay for Inhibitors of Leishmania Mexicana Pyruvate Kinase (LmPK); Potency, µM (highest dose often 57.5 µM), for the others: top-dose activity change, negative = inhibition, usual class: inhibitors; AID 1721, 2009; purified LmPK, Kinase-Glo ATP luminescence, 1 h; Q27686; hit rate 0.37% among 290,000; further: on the % scale 0 is the no-effect control and ±100 the full control effect
#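 Screened at intermediate enzyme activity to detect both inhibitors and activators: LmPK at 0.1 nM, with a 0.5 nM enzyme column as activation reference. PEP 0.5 mM, ADP 0.1 mM; ATP detected by luminescence after 1 h.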
# TbPYK inhibitor: qHTS of Trypanosoma Brucei Inhibitors; pyruvate kinase (Trypanosoma brucei), Q57TT1; hit rate 0.12% among 410,000; Potency, µM (doses to about 76.8 µM), without a hit: top-dose activity, negative = inhibition, usual class: inhibitors; TbPYK enzyme, Kinase-Glo Plus ATP luminescence, 45 min; AID 624173, 2012; further: on the % scale 0 is the no-effect control and ±100 the full control effect; nearly all actives have a fitted effect of over 50% in size
#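 Readout: single end-point luminescence (Kinase-Glo Plus, 10 min). Reaction conditions were TbPYK/substrate plus 130 uM ADP, 45 min at RT, pH 7.2 TEA buffer. No-enzyme wells served as controls, and data were normalized before concentration-response fitting.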
# NS1 function inh: qHTS Assay for Inhibitors of Influenza NS1 Protein Function. Potency, µM (titrated, usually from 46.1 µM), without a hit: at the highest dose activity, positive = more growth. hit rate 0.4% among 270,000. AID 2326, 2010; calls by dose curve; further: actives are rising curves; nearly all actives have a fitted effect of over 50% in size
#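 Compounds were scored for reversing the slow growth caused by influenza A NS1 in S. cerevisiae, measured by optical density at 600 nm. Assay medium contained 2% galactose at pH 6.0; NS1-free yeast of the same strain were the positive control.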
# AMA1-RON2 inh: qHTS for Inhibitors of AMA1-RON; Towards Development of Antimalarial Drug Lead: Primary Screen | AlphaScreen AMA1-biotinylated RON2 peptide binding | Potency, µM (series often up to 58.2 µM), for inactives: top-dose activity change, negative = inhibition, most hits filed as inhibitors | hit rate 0.2% among 360,000 | AID 720542, 2013;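 further: 0% = vehicle wells and -100% = peptide control; nearly all actives have a fitted effect of over 45% in size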
#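 AMA1 (3D7) with his tag at 25 nM final met compounds first, then biotinylated RON2 peptide at 25 nM; detection used donor plus acceptor beads, 10 µg/mL apiece, read by AlphaScreen after 30 min at room temperature.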
# Giardia growth: qHTS Assay for Inhibitors of Fructose-1,6-bisphosphate Aldolase from Giardia Lamblia: Giardia lamblia growth inhibition | shares compounds with Giardia FBPA inh-1 | Giardia lamblia trophozoite growth inhibition | Potency, µM (titrated, usually from 57.5 µM), for the others: top-dose activity change, negative = inhibition, hits mostly inhibitors | hit rate 5% among 1,500 | AID 2785, 2010;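 further: trophozoites exposed to compound for 48 h at 37 °C; on the % scale 0 is the no-effect control and ±100 the full control effect; nearly all actives have a fitted effect of over 70% in size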
# Mammal cell tox: qHTS Assay for Inhibitors of Fructose-1,6-bisphosphate Aldolase from Giardia Lamblia: Mammalian cellular toxicity. Potency, µM (highest dose often 57.5 µM), without a hit: top-dose viability change, negative = toxicity, actives largely listed as inhibitors. hit rate 4% among 1,500. shares compounds with Giardia FBPA inh-1. mammalian cell viability counter-screen, qHTS;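 further: Chinese hamster ovary cells used as mammalian cytotoxicity surrogate; viability measured as cellular ATP by luminescence; compound exposure lasted 48 h before reading; on the % scale 0 is the no-effect control and ±100 the full control effect; nearly all actives have a fitted effect of over 60% in size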
# Giardia FBPA inh-2: qHTS Assay for Inhibitors of Fructose-1,6-bisphosphate Aldolase from Giardia Lamblia: Primary screen confirmation | shares compounds with Giardia FBPA inh-1 | purified Giardia aldolase enzyme activity, qHTS | Potency, µM (top dose mostly 57.5 µM), without a hit: top-dose activity change, negative = inhibition, usual class: inhibitors | hit rate 5% among 1,500; further: on the % scale 0 is the no-effect control and ±100 the full control effect; nearly all actives have a fitted effect of over 45% in size
# Rabbit FBPA inh: qHTS Assay for Inhibitors of Fructose-1,6-bisphosphate Aldolase from Giardia Lamblia: Rabbit FBPA Selectivity; Potency, µM (series often up to 57.5 µM), inactives show at the highest dose activity, negative = inhibition, most hits filed as inhibitors; hit rate 4% among 1,500; shares compounds with Giardia FBPA inh-1; AID 2794, 2010; Rabbit muscle FBPA enzyme inhibition, selectivity counter-screen; further: on the % scale 0 is the no-effect control and ±100 the full control effect; nearly all actives have a fitted effect of over 60% in size
# Target sequence (P00883 whole entry, looked up): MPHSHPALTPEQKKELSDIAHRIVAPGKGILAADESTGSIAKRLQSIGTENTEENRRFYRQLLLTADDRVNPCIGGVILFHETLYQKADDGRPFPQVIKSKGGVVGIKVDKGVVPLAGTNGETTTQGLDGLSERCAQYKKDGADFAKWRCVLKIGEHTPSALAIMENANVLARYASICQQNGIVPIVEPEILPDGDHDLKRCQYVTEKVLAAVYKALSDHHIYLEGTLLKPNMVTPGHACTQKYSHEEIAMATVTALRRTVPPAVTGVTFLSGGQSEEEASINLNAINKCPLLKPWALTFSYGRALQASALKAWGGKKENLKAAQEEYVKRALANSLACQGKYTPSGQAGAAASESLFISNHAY
# GAPDH counter: qHTS Assay for Inhibitors of Fructose-1,6-bisphosphate Aldolase from Giardia Lamblia: Coupling assay counterscreen confirmation. AID 2795, 2010. shares compounds with Giardia FBPA inh-1. hit rate 6% among 1,500. GAPDH coupling enzyme counterscreen, biochemical, qHTS. Potency, µM (series often up to 57.5 µM), for inactives: at the highest dose activity change, negative = inhibition, hits mostly inhibitors; further: on the % scale 0 is the no-effect control and ±100 the full control effect; nearly all actives have a fitted effect of over 55% in size
# Numbers without * were called inactive; ? = inconclusive; . = no result given; [ ] = remark or other dose. Compounds with a hit are over-represented: about 1.2% of the library has one in this group of screens. Unless noted, the call rests on the fitted dose curve; in most records, active means well fitted curve in the direction sought with a large enough effect; inconclusive means small, poorly fitted or top-dose-only effect, or another doubt; inactive means no such curve, though single readings can be large; an effect the other way counts as inactive or inconclusive. Potency means the concentration at half of the fitted maximal effect.
SMILES,Giardia FBPA inh-1,LmPK inhibitor,TbPYK inhibitor,NS1 function inh,AMA1-RON2 inh,Giardia growth,Mammal cell tox,Giardia FBPA inh-2,Rabbit FBPA inh,GAPDH counter
c1ccc2cc(OCCCn3ccnc3)ccc2c1,22µM*,-2%,7%,-4%,?,106%,0%,0%,3%,13%
CCNc1nc(NC(C)C)nc(NS(=O)(=O)c2ccc(C)cc2)n1,28µM*,-1%,3%,-3%,-3%,-20%,-2%,?,?,40µM*
C=CCNC(=S)N/N=C1\CCS(=O)(=O)c2ccccc21,7.1µM*,1%,2%,3%,57%,-19%,12%,12%,8%,5%
O=C(N/N=C\c1ccc(Cl)s1)c1ccc(Cn2cccn2)o1,0%,-2%,-21%,-4%,25%,.,.,.,.,.
CCOC(=O)Cc1csc(NC(=O)CN2CCOCC2)n1,14µM*,-3%,-1%,?,44%,0%[10.4 µM],1%,4%,5%,15%
O=c1cc(Cc2ccccc2)[nH]c(=S)[nH]1,?,-1%,3%,9%,20%,.,.,.,.,.
CNC1C(O)C2OC3OC(C)CC(=O)[C@@]3(O)O[C@H]2[C@H](NC)C1O (stereo partly specified),3%,.,.,.,.,.,.,.,.,.
CCC(C)N1C(=O)/C(=C/c2ccc3c(c2)CCN3CCCCl)C(=O)NC1=S (stereo unspecified),11µM*,-22%,?,4%,27%,6%[10.4 µM],-5%,?,-8%,6%
O=c1c2ccccc2sn1-c1ccccc1,?,?,?,-107%,-7%,.,.,.,.,.
C/C=C1\NC(=O)[C@H]2CSSCC/C=C\[C@H](CC(=O)N[C@H](C(C)C)C(=O)N2)OC(=O)C(C(C)C)NC1=O (stereo partly specified),.,.,2%,.,.,.,.,.,.,.
Cc1ccc(NC(=S)N(CCN(C)C)Cc2cccs2)c(C)c1,14µM*,-8%,?,.,-1%,-5%[10.4 µM],-3%,-6%,4%,4%
COc1cc2ncn(-c3cc(OCc4ccccc4C(F)(F)F)c(C(N)=O)s3)c2cc1OC,.,.,0%,.,.,.,.,.,.,.
O=C(N/N=C/c1ccccn1)c1cccs1,13µM*,-5%,0%,.,107%,-25%,-5%,1%,-2%,-1%
Oc1cccc2nc3ccccc3nc12,18µM*,-2%,0%,-36%,63%,-2%[10.4 µM],-10%,?,-21%,?
O=C(/C=C/c1cccs1)Nc1ccc(N2CCOCC2)c(S(=O)(=O)Nc2ccccc2Cl)c1,0%,0%,-9%,13%,7%,.,.,.,.,.
COc1ccc(CCNC(=O)NCCc2c[nH]c3ccccc23)cc1OC,3%,-1%,0%,1%,1%,.,.,.,.,.
CCC(Oc1ccccc1)C(=O)Nc1cc(-c2ccccc2F)nn1-c1ccccc1 (stereo unspecified),.,.,6%,.,.,.,.,.,.,.
COc1ccccc1C(=O)NCC1(N2CCN(C)CC2)CCCCC1,.,.,8%,.,.,.,.,.,.,.
Cc1[nH]c2ccccc2c1/C=N/Nc1nc2ccccc2[nH]1,18µM*,-2%,-5%,-5%,-37%,-4%[10.4 µM],-20%,-10%,-6%,-2%
CCn1nc(C)cc1-c1n[nH]c(=S)n1N,7.1µM*,2%,?,-3%,-3%,17%,21%,7%,-3%,14%
CC(C(=O)Nc1cccc([N+](=O)[O-])c1)[n+]1ccccc1 (stereo unspecified),16µM*,9%,0%,6%,-3%,?,8%,5%,0%,17%
O=C(N/N=C/c1cc(Br)c(Br)o1)c1ccc2c(c1)OCCO2,13µM*,1%,-7%,9%,3%,12%,-15%,-8%,-8%,1%
CN(C)CCCNCC(=O)c1c(-c2ccccc2)n(C)c2ccccc12,14µM*,-11%,2%,-3%,?,9%,-3%,3%,-1%,5%
O=C(NC(=S)Nc1ncc(Br)cc1Br)c1ccccc1,6.3µM*,2%,0%,0%,70%,9%[38.3 µM],-24%,0%,23%,-3%
CO/N=C1\C[C@]2(C[C@@H]3C[C@H](C/C=C(/C)C[C@@H](C)/C=C\C=C4\CO[C@@H]5[C@@H](O)C(C)=C[C@@H](C(=O)O3)[C@]45O)O2)O[C@@H](/C(C)=C/C(C)C)[C@H]1C,.,.,-13%,.,.,.,.,.,.,.
CC(C)[C@@H](C(=O)O)N1C(=O)c2ccccc2C1=O,.,.,.,-3%,.,.,.,.,.,.
COCOc1ccc(Br)cc1C(=O)[C@H]1O[C@H]1c1cccc(OC)c1,0%[12.9 µM],.,.,.,.,.,.,.,.,.
N/C(=N\OC(=O)c1ccco1)c1ccc(Br)cc1,5%,-22%,4%,-185%,0%,.,.,.,.,.

# High-throughput results (PubChem)
